In PubChem BioAssay AID1135 (Sanford-Burnham Center for Chemical Genomics, 2008):
Among all 200,000 compounds or so, about 65 (0.03%) were called active.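 The calls were made as follows: active = over 50% inhibition of tissue-nonspecific alkaline phosphatase at 20 µM in the single-dose screen; inactive = the rest.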 The sample as a whole holds a higher share of actives than the screen did.

Each compound was assayed against Alkaline phosphatase, tissue-nonspecific isozyme (Homo sapiens) (UniProt P05186) (assay: human TNAP enzyme inhibitors, primary screen, biochemical, luminescent, high phosphate acceptor level, uHTS (AID 1135;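 also: plate controls were DMSO wells for no effect and EDTA-quenched wells as full inhibition for full effect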)). Conditions: purified TNAP, CDP-star luminescence, 1 M DEA; at 20 µM; active compounds read high.
Sequence of Alkaline phosphatase, tissue-nonspecific isozyme (Homo sapiens) (P05186 whole entry, looked up): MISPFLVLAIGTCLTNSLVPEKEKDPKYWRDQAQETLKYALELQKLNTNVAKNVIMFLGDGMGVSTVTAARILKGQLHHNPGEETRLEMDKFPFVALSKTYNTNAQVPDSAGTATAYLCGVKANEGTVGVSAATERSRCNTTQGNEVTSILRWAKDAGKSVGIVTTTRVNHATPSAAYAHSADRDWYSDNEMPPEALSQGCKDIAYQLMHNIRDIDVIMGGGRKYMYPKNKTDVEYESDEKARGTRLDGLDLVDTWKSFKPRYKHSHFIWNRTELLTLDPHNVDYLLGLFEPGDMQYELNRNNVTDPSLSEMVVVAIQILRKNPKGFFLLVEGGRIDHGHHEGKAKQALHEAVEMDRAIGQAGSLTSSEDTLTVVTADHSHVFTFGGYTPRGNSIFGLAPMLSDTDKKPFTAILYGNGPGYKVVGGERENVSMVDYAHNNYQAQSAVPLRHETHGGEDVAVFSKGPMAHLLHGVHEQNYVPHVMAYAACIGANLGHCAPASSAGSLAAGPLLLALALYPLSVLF

inhibition, inactive:
Cc1ccc(OCc2n[nH]c(=S)n2-c2ccccc2)cc1 -3.4%
Cc1ccc(NC(=O)c2sccc2C)cc1[N+](=O)[O-] 0.9%
CCOC(=O)c1c(NC(=O)C2CC=CCC2C(=O)O)sc(C)c1CC (configuration not stated) 2%
Cc1ccccc1C1=NC(C(F)(F)F)(C(F)(F)F)c2c(n(-c3ccc(F)cc3)c(=O)[nH]c2=O)N1 -3.5%
Cc1cccc(C2=N/C(=C/c3cccs3)C(=O)O2)c1 -2.6%
Cc1ccc(-c2nc(-c3cccnc3)sc2CC(=O)Nc2ccc(C)c(Cl)c2)cc1 -1.4%
CCC(C)(C)NC(=O)CN(C(=O)CCC(=O)Nc1cc(C)ccn1)c1ccc2c(c1)OCCO2 -6%
C=CCNc1scc(-c2ccccc2)[n+]1CC=C -7.7%
Cc1ccc(C)c(NS(=O)(=O)c2ccc(OCC(=O)NCc3cccnc3)cc2)c1 3.1%
CCCn1nc(C(=O)Nc2ccc3nc(C)sc3c2)c2ccccc2c1=O 0%
COc1ccc(OC)c(S(=O)(=O)Nc2cccc(-c3ccc4nncn4n3)c2)c1 -3.7%
CC/C(Cc1ccccc1)=N/NC(=O)CCn1nnc2ccccc21 -4.6%
C/C(=N/NC(=O)CSc1ccccn1)c1ccc([N+](=O)[O-])cc1 -4.8%
CCOn1c(=O)c(=O)n(O)c2ccccc21 -6.3%
O=C(CCCCCNC(=O)c1ccccc1)N/N=C/c1ccccc1 -6.8%
CCOC(=O)N/N=C/c1cn(Cc2ccccc2Cl)c2ccccc12 0.2%
CC1=C[C@H]2Cc3cc(C)cc(C)c3S(=O)(=O)[C@@H]2C=C1 1.3%
Cc1ccc2[nH]c(=O)c(CN(CC3COCCO3)C(=O)Nc3ccccc3C)cc2c1 (configuration not stated) -4.6%
CCOc1ccc(NS(=O)(=O)c2cc(C)c(C)cc2C)cc1 -1.7%
O=C(NCCN1C(=O)S/C(=C\c2cccnc2)C1=O)c1cccc(OC(F)F)c1 -0.3%
OCCC1CN(Cc2cccc(OC3CCCC3)c2)CCN1Cc1ccsc1 (configuration not stated) -1.7%
COC(=O)c1c(NC(=O)c2c(Cl)cnn2C)sc(C)c1C -0.7%
Cc1ccc(S(=O)(=O)NC2(C(F)(F)F)NC(=O)N(CCc3ccccc3)C2=O)cc1 (configuration not stated) -6.1%
O=C(COC(=O)[C@H](Cc1ccccc1)NC(=O)c1cccs1)Nc1cc(F)ccc1F -1.2%
COc1cc2sc(C)nc2cc1C -3.9%
CN(C)c1ccc(/C=N/NC(=O)C(O)c2ccc(Br)cc2)cc1 (configuration not stated) -1.9%
Cc1ccccc1CSCCNC(=O)c1ccc(N(C)S(=O)(=O)c2ccccc2)cc1 -8.8%
